Results reported in PubChem BioAssay AID1159580 (chemical genetic matrix, 2015).
Several values for one entry are separate records, joined by “and”; a condition that tells them apart may be missing. Equal entries are not always repeated. Hit rate of the full screen: of about 5,500 compounds, about 2,000 (36%) were called active. Inconclusive results (about 18%) are left out. No stated cut-off is given here; in the data, active means normalized growth mostly below about 0.91 (no sharp cut-off); inconclusive means no clear call, values can overlap the other calls; inactive means mostly above about 0.92. Some of the results follow.

Test: chemical genetic growth profiling, strain panel (AID 1159580);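 further: tested at 20 µM; growth read once vehicle control cultures reached saturation at 30 °C; 1 = growth at the plate median or of vehicle wells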
Conditions: S. cerevisiae deletion strains, growth OD

Measured: normalized growth

CC(=O)OCC(=O)[C@@]1(O)CCC2C3C[C@H](C)C4=CC(=O)C=CC4(C)C3[C@@H](O)CC21C (stereo partly specified)
inactive: locus YAL013W, strain DEP1, stronger effect = lower value 1.01 | locus YAL021C, strain ccr4, stronger effect = lower value 1.03 | locus YAL026C, strain drs2, stronger effect = lower value 1.03 | locus YAL030W, strain snc1, stronger effect = lower value 1.01 | locus YBL061C, strain skt5, stronger effect = lower value 1.01 | locus YBR009C, strain hhf1, stronger effect = lower value 0.985 | locus YBR021W, strain FUR4, stronger effect = lower value 0.968 | locus YBR023C, strain chs3, stronger effect = lower value 1.02 | locus YBR171W, strain sec66, stronger effect = lower value 1.03 | locus YBR229C, strain ROT2, stronger effect = lower value 1.01 | locus YBR231C, strain swc5, stronger effect = lower value 1.01 | locus YBR279W, strain paf1, stronger effect = lower value 1.01 | locus YCL011C, strain gbp2, stronger effect = lower value 1.02 | locus YCL016C, strain dcc1, stronger effect = lower value 1.01 | locus YCL029C, strain bik1, stronger effect = lower value 1.01 | locus YCL061C, strain MRC1, stronger effect = lower value 1.03 | locus YCL069W, strain vba3, stronger effect = lower value 1.03 | locus YCR088W, strain abp1, stronger effect = lower value 1.02 | locus YDL005C, strain med2, stronger effect = lower value 1.01 | locus YDL035C, strain GPR1, stronger effect = lower value 1.01 | locus YDL040C, strain nat1, stronger effect = lower value 1.01 | locus YDL074C, strain BRE1, stronger effect = lower value 0.994 | locus YDL101C, strain DUN1, stronger effect = lower value 1.01 | locus YDL134C, strain PPH21, stronger effect = lower value 1.01 | locus YDL185W, strain tfp1, stronger effect = lower value 1.01 | locus YDL192W, strain arf1, stronger effect = lower value 1 | locus YDR001C, strain nth1, stronger effect = lower value 1.01 | locus YDR069C, strain doa4, stronger effect = lower value 1.02 | locus YDR101C, strain arx1, stronger effect = lower value 1 | locus YDR137W, strain rgp1, stronger effect = lower value 1.03 | locus YDR150W, strain NUM1, stronger effect = lower value 1.01 | locus YDR159W, strain sac3, stronger effect = lower value 0.995 | locus YDR162C, strain NBP2, stronger effect = lower value 0.992 | locus YDR195W, strain ref2 1.01 | locus YDR297W, strain sur2, stronger effect = lower value 0.994 | locus YDR318W, strain mcm21, stronger effect = lower value 1.01 | locus YDR334W, strain swr1, stronger effect = lower value 1.02 | locus YDR335W, strain msn5, stronger effect = lower value 1.02 | locus YDR388W, stronger effect = lower value 1.01 | locus YDR392W, strain spt3, stronger effect = lower value 1.03 | locus YDR502C, strain sam2, stronger effect = lower value 0.989 | locus YEL003W, strain gim4, stronger effect = lower value 1.02 | locus YEL037C, strain rad23, stronger effect = lower value 1.02 | locus YEL061C, strain CIN8 (second series), stronger effect = lower value 1.02 | locus YEL061C, strain CIN8, stronger effect = lower value 1.01 | locus YER015W, strain faa2, stronger effect = lower value 1.01 | locus YER016W, strain bim1, stronger effect = lower value 1.03 | locus YER110C, stronger effect = lower value 1.01 | locus YER111C, strain swi4, stronger effect = lower value 1.02 | locus YER155C, strain BEM2 (second series), stronger effect = lower value 1.05 | locus YER155C, strain BEM2, stronger effect = lower value 1.01 | locus YER167W, strain BCK2, stronger effect = lower value 1.01 | locus YFR010W, strain ubp6, stronger effect = lower value 0.996 | locus YGL078C, strain dbp3, stronger effect = lower value 1 | locus YGL086W, strain mad1, stronger effect = lower value 1.02 | locus YGL167C, strain pmr1, stronger effect = lower value 1.02 | locus YGL173C, strain kem1, stronger effect = lower value 1.03 | locus YGL227W, strain vid30, stronger effect = lower value 1.02 | locus YGL240W, strain doc1, stronger effect = lower value 1 | locus YGL248W, strain PDE1, stronger effect = lower value 1 | locus YGL253W, strain hxk2, stronger effect = lower value 1.01 | locus YGR078C, strain PAC10, stronger effect = lower value 0.996 | locus YGR135W, strain pre9, stronger effect = lower value 0.982 | locus YGR229C, strain SMI1, stronger effect = lower value 1 | locus YGR252W, strain gcn5, stronger effect = lower value 1.03 | locus YHR013C, strain ard1, stronger effect = lower value 1.03 | locus YHR027C, strain rpn1, stronger effect = lower value 1.01 | locus YHR030C, strain SLT2, stronger effect = lower value 1.01 | locus YHR079C, strain IRE1 (second series), stronger effect = lower value 1.01 | locus YHR079C, strain IRE1, stronger effect = lower value 1.02 | locus YHR094C, strain hxt1, stronger effect = lower value 1.01 | locus YHR129C, strain ARP1, stronger effect = lower value 1.02 | locus YHR142W, strain chs7, stronger effect = lower value 1.01 | locus YHR200W, strain rpn10, stronger effect = lower value 1 | locus YIL066C, strain RNR3, stronger effect = lower value 1.02 | locus YIL073C, strain SPO22, stronger effect = lower value 1.03 | locus YIL125W, strain kgd1, stronger effect = lower value 1.01 | locus YIR030C, strain dcg1, stronger effect = lower value 0.997 | locus YJL092W, strain hpr5, stronger effect = lower value 1.02 | locus YJL095W, strain BCK1 (second series), stronger effect = lower value 1.01 | locus YJL095W, strain BCK1, stronger effect = lower value 1.01 and 1.02 | locus YJL115W, strain asf1, stronger effect = lower value 1.02 | locus YJL129C, strain trk1, stronger effect = lower value 1.02 | locus YJL134W, strain LCB3, stronger effect = lower value 1 | locus YJL154C, strain vps35, stronger effect = lower value 1.02 | locus YJL164C, strain tpk1, stronger effect = lower value 1.01 | locus YJL166W, strain qcr8, stronger effect = lower value 1.01 | locus YJL168C, strain set2, stronger effect = lower value 1.01 | locus YJL187C, strain SWE1 (second series), stronger effect = lower value 1.02 | locus YJR043C, strain POL32, stronger effect = lower value 0.999 | locus YJR066W, strain TOR1, stronger effect = lower value 0.99
